The record followed here is PubChem BioAssay (NCATS).

Chain of Catechol O-methyltransferase (Homo sapiens) (P21964 whole entry, looked up): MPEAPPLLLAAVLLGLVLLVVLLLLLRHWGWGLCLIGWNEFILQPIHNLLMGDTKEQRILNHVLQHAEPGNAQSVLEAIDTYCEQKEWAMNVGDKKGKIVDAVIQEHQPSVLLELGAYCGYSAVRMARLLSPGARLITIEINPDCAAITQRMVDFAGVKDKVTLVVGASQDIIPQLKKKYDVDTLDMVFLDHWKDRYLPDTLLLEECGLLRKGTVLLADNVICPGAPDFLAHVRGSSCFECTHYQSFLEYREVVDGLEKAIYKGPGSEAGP

One experiment has as its target Catechol O-methyltransferase (Homo sapiens) (UniProt P21964). The experiment is described as follows: Confirmatory Screen for Target Class Profiling of Small Molecule Inhibitors of Methyltransferases (AID 1745852). As to activity change, negative = inhibition: % is scaled to controls: 0 for no effect and ±100 for the full control effect. As to conditions: MTase-Glo luminescence, SAH detection, recombinant enzyme; measured here: COMT max response; stronger effect = lower value.
`CCC(=O)c1ccc2c(c1)N(CCCN(C)C)c1ccccc1S2`: the activity was 6.41%.

Consider `COC(=O)[C@@H](N)Cc1ccc(O)c(O)c1`, for which the activity stood at 134%.

In the case of `NC1=NCC2c3ccccc3Cc3ccccc3N12` (stereo not drawn), the activity is -1.67%.

For the compound `CCCN1C[C@H](CSC)C[C@@H]2c3cccc4[nH]cc(c34)C[C@H]21`, the activity is -0.209%.

Consider `CN(C)[C@@H]1C(=O)C(C(N)=O)=C(O)[C@@]2(O)C(=O)C3=C(O)c4c(O)ccc(Cl)c4[C@@H](O)[C@H]3C[C@@H]12`, for which the activity was -43.5%.

For `CN(C)CC[C@@H](c1ccc(Br)cc1)c1ccccn1`, the activity was -5.16%.

In the case of `CCc1cccc(N(C)C(N)=Nc2cccc3ccccc23)c1`, the activity was -0.0494%.

The target of a further experiment is Guanidinoacetate N-methyltransferase (Homo sapiens) (UniProt Q14353). Described as above. The settings on record: MTase-Glo luminescence, SAH detection, recombinant enzyme; at 57.3 µM (top of the series).
Regarding `CCC(=O)c1ccc2c(c1)N(CCCN(C)C)c1ccccc1S2`, the activity change, negative = inhibition amounted to 4.3%.

As to `COC(=O)[C@@H](N)Cc1ccc(O)c(O)c1`, the activity change, negative = inhibition was found to be 1.23%.

Regarding `NC1=NCC2c3ccccc3Cc3ccccc3N12` (stereo not drawn), the activity change, negative = inhibition amounted to 4.05%.

As to `CCCN1C[C@H](CSC)C[C@@H]2c3cccc4[nH]cc(c34)C[C@H]21`, the activity change, negative = inhibition was 5.03%.

With `CN(C)[C@@H]1C(=O)C(C(N)=O)=C(O)[C@@]2(O)C(=O)C3=C(O)c4c(O)ccc(Cl)c4[C@@H](O)[C@H]3C[C@@H]12`, the activity change, negative = inhibition is 8.05%.

Consider `CN(C)CC[C@@H](c1ccc(Br)cc1)c1ccccn1`, for which the activity change, negative = inhibition was found to be 1.79%.

Turning to `CCc1cccc(N(C)C(N)=Nc2cccc3ccccc23)c1`, the activity change, negative = inhibition was found to be 4.76%.

In the next experiment the target is Nicotinamide N-methyltransferase (Homo sapiens) (UniProt P40261). Described as above. As to conditions: MTase-Glo luminescence, SAH detection, recombinant enzyme; measured here: NNMT max response; stronger effect = lower value.
Chain of Nicotinamide N-methyltransferase (Homo sapiens) (P40261 whole entry, looked up): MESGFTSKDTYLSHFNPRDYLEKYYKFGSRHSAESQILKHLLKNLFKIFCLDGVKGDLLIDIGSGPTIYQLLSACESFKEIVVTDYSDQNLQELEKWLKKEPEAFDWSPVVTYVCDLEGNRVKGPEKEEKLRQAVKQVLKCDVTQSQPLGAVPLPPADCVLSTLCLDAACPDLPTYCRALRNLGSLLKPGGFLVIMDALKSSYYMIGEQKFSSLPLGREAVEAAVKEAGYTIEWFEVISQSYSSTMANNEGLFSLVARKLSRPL
Regarding `CCC(=O)c1ccc2c(c1)N(CCCN(C)C)c1ccccc1S2`, the activity is -51.8%.

With `COC(=O)[C@@H](N)Cc1ccc(O)c(O)c1`, the activity was 4.06%.

Consider `NC1=NCC2c3ccccc3Cc3ccccc3N12` (stereo not drawn), for which the activity was -14.5%.

Turning to `CCCN1C[C@H](CSC)C[C@@H]2c3cccc4[nH]cc(c34)C[C@H]21`, the activity is -3.93%.

In the case of `CN(C)[C@@H]1C(=O)C(C(N)=O)=C(O)[C@@]2(O)C(=O)C3=C(O)c4c(O)ccc(Cl)c4[C@@H](O)[C@H]3C[C@@H]12`, the activity was -3.56%.

With `CN(C)CC[C@@H](c1ccc(Br)cc1)c1ccccn1`, the activity is -23.7%.

As to `CCc1cccc(N(C)C(N)=Nc2cccc3ccccc23)c1`, the activity is -4.43%.

For another experiment, the target named is Phenylethanolamine N-methyltransferase (Homo sapiens) (UniProt P11086). The description is as above. The settings on record: MTase-Glo luminescence, SAH detection, recombinant enzyme; measured here: PNMT max response; stronger effect = lower value.
Chain of Phenylethanolamine N-methyltransferase (Homo sapiens) (P11086 whole entry, looked up): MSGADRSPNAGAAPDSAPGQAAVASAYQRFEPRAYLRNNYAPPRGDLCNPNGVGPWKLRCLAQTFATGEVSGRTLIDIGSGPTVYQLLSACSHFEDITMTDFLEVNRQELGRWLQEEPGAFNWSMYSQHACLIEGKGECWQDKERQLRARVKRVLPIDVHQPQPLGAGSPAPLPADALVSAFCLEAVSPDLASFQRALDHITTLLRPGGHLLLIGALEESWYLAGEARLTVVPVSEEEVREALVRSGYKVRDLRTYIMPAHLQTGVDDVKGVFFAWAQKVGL
As to `CCC(=O)c1ccc2c(c1)N(CCCN(C)C)c1ccccc1S2`, the activity is -2.93%.

With `COC(=O)[C@@H](N)Cc1ccc(O)c(O)c1`, the activity was 5.34%.

With `NC1=NCC2c3ccccc3Cc3ccccc3N12` (stereo not drawn), the activity is -3.06%.

Consider `CCCN1C[C@H](CSC)C[C@@H]2c3cccc4[nH]cc(c34)C[C@H]21`, for which the activity stood at 0.569%.

For the compound `CN(C)[C@@H]1C(=O)C(C(N)=O)=C(O)[C@@]2(O)C(=O)C3=C(O)c4c(O)ccc(Cl)c4[C@@H](O)[C@H]3C[C@@H]12`, the activity amounted to 2.12%.

Regarding `CN(C)CC[C@@H](c1ccc(Br)cc1)c1ccccn1`, the activity worked out at 0.473%.

For the compound `CCc1cccc(N(C)C(N)=Nc2cccc3ccccc23)c1`, the activity came out at 1.17%.
